aSyn 5UTR act: Activators working through SNCA 5'UTR binding (MLPCN); alpha-synuclein 5'UTR reporter, activators screen; activity score, % (tested at 7.5 µM), hits read low; 300,000 tested, 7.1% active; AID 1814; in the data active means activity score below about -60%
Starred values were filed as active, the others as inactive. These entries were drawn from the full list.

SMILES	aSyn 5UTR act
Cc1nc2ccc(NC(=O)C3COc4ccccc4O3)cc2s1 (stereo not given)	-141*
C=CCc1cccc(C=Nc2cc(Br)ccc2O)c1O	-110*
Nc1cnc(Nc2ccc(Br)cc2)nc1N	-106*
C/C(=N\NC(=O)c1nn(C)c(C)c1Br)c1ccc(NC(=O)c2ccccc2F)cc1	-69*
Cc1oc2c(c1C(=O)NCc1cccnc1)C(=O)c1ccccc1C2=O	107
Nc1nc(COc2ccc(Cl)cc2)cs1	-93*
C(=N\Nc1ccc2ccccc2n1)/c1ccc2c(c1)OCCO2	108
Cc1ccccc1NC(=O)N1CCc2ccccc2C1	-80*
Cc1cc(N/N=C/c2cccc(Br)c2)nc2ccccc12	-241*
Cc1ccc(O)c(NC(=O)c2cc(-c3ccccc3)on2)c1	-254*
Cc1ccc2nc(-c3ccc(NC(=O)CN4CCN(C(=O)c5ccco5)CC4)cc3)sc2c1	-177*
Oc1ccc(/C=N/Nc2ccc(C(F)(F)F)cn2)cc1	-280*
O=C(CSCc1ccccc1)Nc1ccc2c(c1)OCO2	-154*
Cc1ccc(S(=O)(=O)N2CCCCC2CCNC(=O)C(=O)NCc2ccco2)cc1 (stereo not given)	-66*
CCOc1ccc(NC(=S)NC(=O)/C=C/c2ccco2)cc1	-91*
O=C(c1ccccc1)c1ccc(-c2ccc(O)cc2)cc1	-251*
O=C(NNC(=S)NC1CCCCC1)c1ccc(Cl)s1	-62*
COc1ccc(-c2c3c(nc4sc(C(=O)Nc5ccccc5)c(N)c24)CCC3)cc1	-128*
CNS(=O)(=O)c1ccc2nc(NC(=O)/C=C/c3ccco3)sc2c1	-230*
CCOC(=O)c1c2c(n(C)c1C)C(=O)C(=O)c1ccc(Br)cc1-2	110
CCOc1ncccc1C(=O)Nc1nc(SC)ns1	-108*
O=C1N=C(N2CCOCC2)S/C1=C1\C(=O)N(Cc2ccccc2)c2ccccc21	-193*
O=C1C=C(NCCN2CCOCC2)C(=O)c2cnccc21	131
Cc1c(C(=O)N2CCc3ccccc32)oc2ccccc12	-126*
O=C(NCc1ccc(F)cc1)c1c2c(nc3ccccc13)CCC2	-71*
SMILES	aSyn 5UTR act
O=C(Nc1cccc(NC(=O)c2cc([N+](=O)[O-])ccc2Cl)n1)c1cc([N+](=O)[O-])ccc1Cl	48
CCn1c(SCc2nc3ccccc3[nH]2)nnc1-c1cnccn1	-90*
COc1ccc2c(c1)O/C(=C\c1ccco1)C2=O	-119*
Cc1csc(NC(=O)c2ccc3c(=O)n4c(nc3c2)CCCCC4)n1	-139*
CC1CCN(C(=O)COC(=O)c2n[nH]c3ccccc23)CC1	-144*
COc1ccc(-c2cc(=O)c3c(O)c(OC)c(O)cc3o2)cc1	70
COc1nc(-c2ccc(C)cc2)ccc1-c1noc(-c2ccco2)n1	-70*
O=C(CCl)Nc1c(C(=O)Nc2ccc3c(c2)OCCO3)oc2ccccc12	-139*
COc1ccc(C(=O)N/N=C(\c2ccccc2)c2ccccn2)cc1	107
CCCOC1CCCN(C(=O)CCc2nnc(-c3ccc4c(c3)OCO4)o2)C1 (stereo not given)	-73*
CC1CCCCN1C(=O)CSc1nnc(-c2ccccc2F)o1 (stereo not given)	-84*
COc1ccc(C2=CC(c3sccc3C)n3nnnc3N2)cc1 (stereo not given)	-130*
Cc1c(NC(=O)c2ccc([N+](=O)[O-])o2)cccc1-c1nc2ncccc2o1	-228*
O=C(NNc1nc2cc3c(cc2s1)OCCO3)c1ccccc1	-141*
Cc1nc2ccccc2c(=O)n1/N=C1\C(=O)N(C)c2ccccc21	-83*
Cc1nnc(Oc2ccccc2F)c2ccccc12	-94*
COc1ccc(C(=O)/C=C/Nc2cc(C)on2)c(OC)c1	-72*
CC1CCCN(CCS(=O)(=O)c2ccccc2)C1 (stereo not given)	-151*
COCC1CCCN(C(=O)c2cc(COc3ccc(C(C)=O)cc3)on2)C1 (stereo not given)	-149*
Cc1ccc(OC(=O)COc2ccccc2)c(-n2nc3ccccc3n2)c1	-178*
COc1ccccc1OCCn1nnc2ccccc21	-101*
CC(C)CNS(=O)(=O)c1ccc(C(=O)Nc2ccc3c(c2)OCCO3)cc1	-98*
Cc1nc(NC(=O)/C=C/c2ccccc2)sc1C(=O)NCCO	-67*
O=C(Nc1ccc2oc(-c3ccccc3Cl)nc2c1)c1ncn[nH]1	-153*
O=C(Nc1cccc(OC(=O)c2ccc(Br)o2)c1)c1ccccc1	-66*
SMILES	aSyn 5UTR act
O=C(Nc1ccc(-c2cnco2)cc1)c1ccc(F)cc1F	-146*
COc1cccc(-c2cc(=O)c3cc(NC(=O)c4ccc(N(C)C)cc4)ccc3[nH]2)c1	115
CCOC(=O)COc1cccc2c(=O)n(CC(=O)NCc3ccccc3)ccc12	57
COc1ccc(Oc2nccc(-c3ccccc3)c2C#N)cc1	-185*
CC[C@@]1(O)C(=O)OCc2c1cc1n(c2=O)Cc2cc3c(N)cccc3nc2-1	103
CC(=O)N(C)c1nc(-c2ccc(Cl)cc2)cs1	-116*
O=C(NCCc1ccccc1)C(=O)Nc1ccc2c(c1)OCCO2	-137*
COc1ccc(/C=C/C2=NC(=C\N(C)C)/C(=O)O2)cc1	-151*
CCc1ccc(C(=O)Nn2cnc3ccccc3c2=O)cc1	-150*
CC(=O)N1CCc2cc(N=NC3=C(O)CCCC3=O)ccc21	-100*
